TDP1 cell noCPT = qHTS for Inhibitors of human tyrosyl-DNA phosphodiesterase 1 (TDP1): qHTS in cells in absence of CPT; DT40 Tdp1-/- hTDP1 cells, no CPT, ATP luminescence, 48 h; Potency, µM (titrated, usually from 46.2 µM), inactives show top-dose activity change, negative = growth inhibition, most hits filed as inhibitors; hit rate 15% among 420,000; further: potency means the concentration at half of the fitted maximal effect; nearly all actives have a fitted effect of over 55% in size
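Compound effects on proliferation are scored in DT40 Tdp1-/-;hTDP1 cells in the absence of CPT. ATP levels (CellTiter-Glo luminescence) are recorded after a ≥48 hr, 37 °C incubation.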
IL-1B inflam inh = inflammasome signaling inhibition, IL-1 beta readout; AID 743279; activity change, % at 57.5 µM; THP-1 LPS/ATP IL-1B secretion, AlphaLISA, 16 h; stronger effect = lower value; hit rate 4.7% among 360,000; in the data active means activity change below about -50%; inconclusive means mostly about -30% to -49%
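Secreted IL-1B measured by AlphaLISA bead assay after 16 h compound exposure of THP-1 cells; compounds (final up to 57.5 uM) added 1 h before LPS (250 ng/mL) and ATP (1.25 mM) stimulation; lower signal means less secretion.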
HT1080-NT tox = kills 2HG-producing HT-1080-NT fibrosarcoma cells; HT-1080-NT fibrosarcoma viability, CellTiter-Glo ATP luminescence, 48 h; Potency, µM (top dose mostly 46.1 µM), for the others: at the top dose activity, negative = less viability, most hits filed as cytotoxic; hit rate 1.6% among 360,000;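 further: NT is the 2HG producing partner of a matched IDH1 knockdown line; potency means the concentration at half of the fitted maximal effect; 0% = DMSO-treated cells and -100% = media-only wells without cells; nearly all actives have a fitted effect of over 55% in size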
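750 cells/well, RPMI + 5% FBS; 2 h settle, compound pin-transfer, 48 h at 37 degrees C. CellTiter-Glo 10 min RT, luminescence. Normalized to DMSO and media-only wells.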
HT1080 IDH1KD tx = HT-1080 IDH1 knockdown cell toxicity (counter line); Potency, µM (titrated, usually from 46.1 µM), for the others: top-dose activity, negative = toxicity, usual class: cytotoxic; HT-1080 IDH1 knockdown viability, ATP luminescence, 48 h; hit rate 2% among 360,000;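 further: potency means the concentration at half of the fitted maximal effect; 0% = DMSO wells and -100% = cell-free medium wells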
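Luminescent ATP read-out (CellTiter-Glo, 10 min at room temperature) after 48 h compound exposure at 37 °C gave viability of IDH1-knockdown HT-1080 cells. Activity was normalised to DMSO and cell-free wells, then fitted as concentration-response curves.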
TDP1 cell CPT = DT40-hTDP1 cell growth loss with CPT | hit rate 12% among 420,000 | Potency, µM (highest dose often 46.2 µM), for inactives: at the top dose activity change, negative = growth inhibition, hits mostly inhibitors | AID 686979 | chicken DT40 Tdp1-/-;hTDP1 cells + 20 nM CPT, ATP luminescence, 48 h; further: potency means the concentration at half of the fitted maximal effect; nearly all actives have a fitted effect of over 55% in size
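Chicken DT40 Tdp1-/- cells complemented with human TDP1, 400 cells/well, exposed to compounds plus 20 nM camptothecin for at least 48 h at 37 C; viability read as ATP content by CellTiter-Glo luminescence.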
* marks the source's active call; other numbers are inactive results; i = inactive; ? = inconclusive; . = not tested or not shown; [ ] = remark or other dose. Compounds with a hit are over-represented: about 19% of the library has one in this group of screens. Unless noted, the call rests on the fitted dose curve; in most records, active means well fitted curve in the direction sought with a large enough effect; inconclusive means small, poorly fitted or top-dose-only effect, or another doubt; inactive means no such curve, though single readings can be large; an effect the other way counts as inactive or inconclusive. Unless noted, on the % scale 0 is the no-effect control and ±100 the full control effect.

SMILES	TDP1 cell noCPT	IL-1B inflam inh	HT1080-NT tox	HT1080 IDH1KD tx	TDP1 cell CPT
COc1ncnc2c1ncn2CCCN1CCN(c2ncccn2)CC1	-29%	27	2%	12%	-2%
CCC(C)N=CC1=C(O)CC(c2ccccc2)CC1=O (configuration not stated)	-1%	-7	21%	9%	-1%
COc1ccc(N2CCN(C(=O)C3CCN(S(=O)(=O)c4cccs4)CC3)CC2)cc1	23µM*	5	-12%	-5%	?
CC(=O)NCCOC(=O)c1nn(Cc2ccccc2)c(=O)c2ccccc12	?	20	-22%	-4%	-21%
O=C(CSc1ccc(-c2cccs2)nn1)N1CCCCCC1	23µM*	0	2%	5%	?
Cc1ccc(/C=N/NC(=O)Cc2c(F)cccc2Cl)s1	-21%	-22	0%	-2%	-1%
CCn1nc(-c2ccccc2C)nc2c(=O)n(C)c(=O)nc1-2	1µM*	.	.	.	1µM*
CC(=O)Nc1ccc(Nc2nc3ccc(C)cc3n3nnnc23)cc1	6.5µM*	.	.	.	6.5µM*
O=C(CC1SC(=Nc2ccccc2)N(Cc2ccccn2)C1=O)Nc1ccc(Br)cc1 (configuration not stated)	10µM*	?	-4%	-19%	16µM*
CCOC(=O)CNC(=O)c1cc(-c2ccccn2)nc2c(C)c(Cl)ccc12	-19%	-2	-6%	-2%	-15%
O=C(NCc1ccncc1)c1ccc(-c2ccc(F)c(F)c2)c2ccoc12	6.5µM*	-16	?	?	4.1µM*
Cc1nc(C)c(-c2ccc(SCC(=O)Nc3cccc(F)c3)nn2)s1	23µM*	i	?	-17%	16µM*
CC1(C(=O)NS(=O)(=O)c2ccc(Cl)cc2)CCN1C(=O)c1cccc(F)c1 (configuration not stated)	-5%	54	18%	7%	-18%
Cc1ccc(O)c(NC(=S)NC(=O)c2ccc(-c3ccc(Cl)cc3)o2)c1	26µM*	-5	?	?	23µM*
CC(=O)NC1=C(NC2CCS(=O)(=O)C2)C(=O)c2ccccc2C1=O (configuration not stated)	12µM*	22	-10%	-9%	10µM*
O=C(Nc1ccccc1[N+](=O)[O-])OCC=Cc1ccccc1	?	-54*	-1%	18%	1%
O=C(CCNS(=O)(=O)c1ccccc1)NNC(=O)COc1ccccc1F	14%	12	-3%[9.24 µM]	4%	5%
COc1ccc(OCCNC(=O)c2ccc3nc(C)c(N(C)C(=O)CCc4ccccc4)n3c2)cc1	?	-10	-15%	0%	23µM*
COc1ccc(-c2cc(=O)oc3cc(OCC(=O)N4CCOCC4)ccc23)cc1	-1%	-9	0%	5%	8%
Oc1ccc(CNc2ccccc2)c2cccnc12	2.6µM*	9	5.8µM*	?	3.7µM*
Cc1cc(N/N=C/c2ccccc2O)nc(-c2ccccc2O)n1	?	0	-22%	-15%	-26%
Cn1cc([C@]2(O)C(=O)Nc3ccc(Br)cc32)c2ccccc21	?	0	-26%	-18%	?
COc1cc2c(C(=O)N3CCN(C)CC3)c(C)n(-c3ccccc3)c2cc1Br	16%	-16	-5%	-2%	2%
O=C(NCC(c1cccnc1)N1CCN(c2ccccc2F)CC1)c1ccco1 (configuration not stated)	23µM*	40	1%	2%	?
Cc1ccc([N+](=O)[O-])c(OCCCN2CCCCCC2)c1	?	-7	-11%	-2%	?
SMILES	TDP1 cell noCPT	IL-1B inflam inh	HT1080-NT tox	HT1080 IDH1KD tx	TDP1 cell CPT
CC(=O)c1ccc(-n2c(-c3cc(-c4ccsc4)n[nH]3)n[nH]c2=S)cc1	4%	23	5%	-10%	15%
COc1ccccc1/C=C/C(=O)Nc1cccc(S(=O)(=O)NC2=NCCCCC2)c1	?	-57*	8%	0%	?
Cc1ccccc1Cn1c(C)nc2ccc([N+](=O)[O-])cc2c1=O	-25%	2	-16%	0%	-12%
COC(=O)c1c(C)oc2ccc(N(C(=O)c3ccncc3)S(=O)(=O)c3ccccc3)cc12	23µM*	0	-29%	-28%	?
CC1(C)Oc2ccc3ccc(=O)oc3c2[C@@H](O)[C@H]1O	6%	7	-12%	11%	?
Cc1ccc(C)c(NC(=O)COC(=O)c2cccc(S(=O)(=O)N3CCCC3)c2)c1	-19%	14	-1%	-3%	-7%
CCCCSc1nc2sc3c(c2c(=O)n1-c1ccc(C)cc1)CCN(C)C3	15µM*	?	?	?	16µM*
Cc1ccc(/C=N/n2c(-c3ccc(Cl)cc3)n[nH]c2=S)s1	16µM*	19	3%	-5%	?
Cc1oc2ncnc(N3CCOCC3)c2c1C(=O)Nc1ccc(Br)cc1F	-14%	.	.	.	9%
Fc1ccccc1C(NCCc1ccc(Cl)cc1)c1nnc(-c2ccccc2)o1 (configuration not stated)	?	.	.	.	18µM*
CC(Sc1nnc2c(n1)[nH]c1ccccc12)C(=O)NC1CCCCC1 (configuration not stated)	21µM*	-28	-21%	?	23µM*
COc1ccc2[nH]c(C)c(CCNC(=S)Nc3ccc(C)cc3)c2c1	?	-26	1%	-3%	18µM*
COc1cccc(CN(C)C(=O)c2cc(-c3ccc(OC)c(OC)c3)nc3ccccc23)c1	?	-22	-10%	-16%	15µM*
COc1cc(O)c(C(CCN2CCCC2)c2cc(OC)c(OC)c(OC)c2)c(OC)c1 (configuration not stated)	?	32	0%	1%	-14%
CCCCOc1ccc(/C=N/NC(=S)Nc2cccc(C)c2C)cc1	?	6	-2%	14%	?
O=C(CCl)Nc1ccccc1Sc1ccccc1	?	?	-7%	-3%	?
CCN(CC)C(=O)Nc1ccc(Br)cc1	-9%	-9	4%	-2%	9%
C=CCN1C(=O)CSc2ccc(C(=O)NCc3cccs3)cc21	?	19	-3%	-13%	-3%
COc1ccc(C(=O)NCC2(c3ccccc3)CCOCC2)cc1[N+](=O)[O-]	29µM*	20	13%	11%	?
CCc1cc2c(cc3c(=O)n(CC(=O)N4CCN(c5ccccn5)CC4)nc(CC)n32)s1	?	3	12%	-3%	?
O=C(NCc1nnc(SCC(=O)N2CCCC2)o1)c1ccc(F)cc1	18%	i	2%	19%	8%
N#Cc1c(C(F)(F)F)cc(-c2cccc(Cl)c2)[nH]c1=O	-25%	11	?	?	-11%
